# Screening data as filed in PubChem BioAssay.
# Sampled rows, rich in hits. Any-hit rate of the full collection: about 4.2%.
# SMARCA2 act = SMARCA2 (BRM) function activators, primary screen, cell-based, luminescence, high throughput; MG213 cells, MMTV-luciferase reporter, dexamethasone, overnight; AID 652017, 2013; hit rate 1% among 370,000; activation, % at 9.1 µM; in the data active = activation above about 7.8%;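 note: 0% = vehicle wells and 100% = reference activator wells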
# hgDAF12 agonist = H. glycines DAF-12 receptor agonists, primary screen, cell-based, luminescence, HEK293, GAL4 fusion, UAS-luciferase | HEK293 GAL4-hgDAF12 UAS-luciferase reporter, agonist luminescence; normalized to butyrate control | activation, % at 6.8 µM | hit rate 1.8% among 370,000 | AID 687014, 2013;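 active = activation above a cutoff set at the mean of all screened compounds plus 3 SD, cut at about 10% in these data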;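 note: 0% = DMSO wells and 100% = sodium butyrate wells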
# hcDAF12 agonist = H. contortus DAF-12 nuclear receptor activators, primary screen, cell-based, luminescence, HEK293, lit1-tk-luc reporter; HEK293 hcDAF-12 lit1-tk-luc reporter; 0% DMSO, 100% Δ7-dafachronic acid; activation, % at 6.8 µM; hit rate 1.4% among 370,000;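 active = activation above the mean of all tested compounds plus 3 SD, cut at about 5.5% in these data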;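 note: 100% = response to 3 µM Δ7-dafachronic acid high control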
# DAX1 StAR inh = DAX1 (NR0B1) inhibitors on StAR promoter, primary screen, cell-based, luminescence, SF-1 (NR5A1), full-length DAX-1. hit rate 1.1% among 370,000. inhibition, % at 6.8 µM. HEK293T StAR-luciferase reporter, SF-1/DAX-1 repression relief;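 active = inhibition above the mean over all tested compounds plus 3 SD, cut at about 3.6% in these data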;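 note: 0% = DAX-1 cells with DMSO and 100% = cells lacking DAX-1 with DMSO; higher inhibition means more luminescence from relief of DAX-1 repression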
# ssDAF12 agonist = S. stercoralis DAF-12 nuclear receptor activators, primary screen, cell-based, luminescence, HEK293, GRIP1 co-expression, lit1-tk-luc. Nuclear hormone receptor DAF-12 (Strongyloides stercoralis). HEK293 ssDAF-12/GRIP1 lit1-tk-luc reporter; % of 3 µM dafachronic acid response. activation, % at 6.8 µM. hit rate 1% among 370,000;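 active = activation above the mean over all tested compounds plus 3 SD, cut at about 0.9% in these data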;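 note: 0% = DMSO-only wells and 100% = 3 µM delta7-dafachronic acid wells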
# * marks the source's active call; other numbers are inactive results; . = no result given.
SMILES,SMARCA2 act,hgDAF12 agonist,hcDAF12 agonist,DAX1 StAR inh,ssDAF12 agonist
Cc1nc(CNS(=O)(=O)c2ccc3c(c2)CCCC3)cs1,-1.8,-3.3,5.9*,-1.6,-1.6
Cc1cccnc1NC(=O)c1ccc(Br)o1,-2.0,-0.6,0.0,1.8,-0.7
Clc1ccc(NCc2cccnc2)cc1,-1.4,0.3,-2.1,-0.1,-1.3
COc1ccc(C)cc1N(C(=O)c1ccccc1)c1nc2ccccc2s1,0.2,1.4,3.5,-0.3,0.3
O=C(Nc1cnc2ccccn2c1=O)c1ccc(F)cc1,5.9,10.6*,1.1,1.4,-0.5
CCCNC(=O)N1[C@@H](CO)[C@H](c2ccc(C3=CCCC3)cc2)[C@@H]1CN(CC)S(=O)(=O)c1ccccc1[N+](=O)[O-],-4.8,-1.9,-3.4,-0.4,-1.7
C[C@@H]1CN([C@@H](C)CO)C(=O)CCCn2cc(nn2)CO[C@H]1CN(C)C(=O)c1ccncc1,-2.9,0.5,1.9,-0.1,-0.6
Cc1cccc(/C=N/NC(=O)c2ccc3c(c2)OCCO3)c1O,-3.7,5.8,4.1,0.4,1.1*
Cc1nn2c(-c3ccco3)nnc2c2ccccc12,3.0,2.1,5.9*,1.1,0.4
N#Cc1cc2c(nc1SCc1ccccc1)CCC2,-2.0,-0.7,-1.2,0.3,-1.4
CCCCCCCCN1C(=O)[C@H](CC(=O)NCC23CC4CC(CC(C4)C2)C3)C[C@@]2(C(=O)OCC)CCCC=C12,-4.6,1.3,1.8,0.2,-0.9
COc1ccc(C2/C=C\CN(C(=O)OCC3c4ccccc4-c4ccccc43)CC(=O)N2Cc2cccc(F)c2)cc1 (stereo not drawn),-3.2,-0.5,-0.8,3.7*,-1.9
CCCCOCCCNC(=O)C[C@H]1C[C@@]2(C(=O)OC)C(=C[C@H](C3CCCC3)O[C@@H]2C)N(CCc2ccc(OC)c(OC)c2)C1=O,-2.2,2.8,-1.5,0.8,-0.9
C/C(=N\NC(=O)c1ccc(Cn2cc(Br)cn2)o1)c1ccc(NC(=O)c2ccoc2C)cc1,5.0,9.5,1.8,4.4*,-0.1
C[C@@H]1OC(C2CCCCC2)N(C)[C@H]2C[C@H]3c4[nH]c5c(-c6ccc7c(c6)OCO7)cccc5c4CCN3C[C@@H]12 (stereo partly drawn),-5.3,2.9,-1.1,1.3,-1.1
COc1cccc(C(=O)N/N=C(\C)c2ccc(NC(=O)Cc3ccccc3)cc2)c1OC,-0.6,8.5,3.8,3.8*,-0.3
O=C(Nc1cccc(-c2ccc(N3CCCCC3)nn2)c1)c1ccc(Br)o1,7.9*,10.0,0.9,0.7,-0.5
O=C1NC[C@@H](CCCCN2C[C@H](Cc3ccccc3)N(CCc3ccccc3)C(=O)C2=O)N(Cc2ccccc2)C1=O,-5.0,-1.1,-1.1,-0.8,-0.9
O=c1cc(N2CCc3ccccc32)[nH]c(=O)n1Cc1ccc(F)cc1,-2.4,-0.5,5.8*,0.1,-0.1
COCc1cc(C)nc2sc(C(=O)Nc3ccc(OC)cc3)c(N)c12,1.9,1.8,3.1,-0.2,-1.4
COC(=O)C1CN(Cc2cn(CCC3OCCO3)nn2)CCS(=O)(=O)N1Cc1ccc(C)cc1 (stereo not drawn),-3.6,2.2,-2.8,0.6,-1.1
O=C(N/N=C/c1c(Cl)cccc1Cl)c1ccc(F)cc1,1.4,2.0,0.4,0.1,-1.4
COc1ccc(/C=N/NC(=O)c2ccccc2O)cc1CN1CCOCC1,1.3,5.7,6.0*,-0.4,-0.4
COc1ccc(-c2nnc(-c3ccc(N)cc3)o2)cc1,1.0,11.2*,0.6,2.8,-1.4
c1ccc2[nH]c(SCC3CCCCO3)nc2c1 (stereo not drawn),3.1,11.2*,2.8,2.2,-0.3
SMILES,SMARCA2 act,hgDAF12 agonist,hcDAF12 agonist,DAX1 StAR inh,ssDAF12 agonist
CCOc1cccc2sc(N(CCCN(C)C)C(=O)c3ccc(S(=O)(=O)N4CCCCCC4)cc3)nc12,-0.4,0.7,-0.1,1.6,-0.9
COC(=O)c1ccc2nc(-c3ccc(C)cc3)c(CC3CCCCC3)n2c1,1.0,5.8,4.5,3.9*,1.8*
Cc1c(C(C)c2ccccc2O)c2ccccc2n1C (stereo not drawn),-3.7,3.8,2.9,-0.8,-0.7
CCC(C)[C@H]1CNC(=O)C(=O)N1CC(C)(C)C (stereo partly drawn),-1.3,1.0,-0.7,0.2,-0.3
CC1=C2N=C(N)N(Cc3ccccc3)C(Cc3ccccc3)C2n2c(=O)n(-c3ccccc3)c(=O)n2C1 (stereo not drawn),-2.7,1.9,0.7,-0.4,-1.0
COC[C@@H]1CCCN1c1cccc2c1S(=O)(=O)N(C1CC1)CCCO2,-2.6,-1.5,-0.8,-0.2,-1.0
C[C@@H]1CN([C@H](C)CO)C(=O)c2ccccc2-c2ccccc2CO[C@@H]1CN(C)C(=O)Nc1ccccc1,-1.8,-0.3,-1.3,-0.2,-0.5
CC(NC(=O)CCc1nnc(Cc2cccc(C(F)(F)F)c2)o1)C1CC1 (stereo not drawn),3.9,10.5*,-0.6,0.6,-1.6
Cn1nc(-c2ccccc2)nc1-c1ccccc1,5.0,9.4,6.3*,1.3,0.8
NC(=O)c1c(N)[nH]c(C(=O)c2ccccc2)c1-c1cccc2ccccc12,.,2.8,2.2,.,1.0*
CC(C)(C)OC(=O)N1CCC(NC(=O)c2[nH]c(C(F)(F)F)nc2-c2ccccc2)CC1,-7.7,2.9,-0.8,-0.6,-0.4
COc1cccc(NC(=O)c2ccccc2F)c1,4.1,10.7*,2.5,2.2,-0.7
O=C(N/N=C/c1ccc[nH]1)c1ccc2c(c1)OCO2,3.9,10.8*,0.7,0.2,-1.4
CC(=O)c1ccc(NC(=O)Nc2ccc3c(c2)nc(C)n3C)cc1,6.2,8.9,1.7,4.0*,-0.6
CC(=O)c1ccc(NS(=O)(=O)c2cccc(C)c2)cc1,2.5,11.9*,1.4,0.5,-1.3
CCOc1ccccc1NC(=O)c1cc2ccccc2oc1=O,-0.6,0.6,1.4,0.1,-0.7
CC(C)(C)Cc1c(-c2cccc(Cl)c2)nc2ccc(Br)cn12,-1.4,-1.1,-0.6,1.4,2.1*
CCc1cccc2c1NC(=O)C21OCCO1,-0.2,3.6,3.1,-0.3,1.2*
O=C(Nc1ncccc1Cl)c1ccc2c(c1)OCCO2,5.8,9.7,0.5,3.1,-1.9
COc1ccc(NC(=O)/C(C#N)=C\c2ccc(N3CCOCC3)o2)cc1,2.8,12.8*,0.8,0.5,-0.7
Cc1ccc(C(=O)C2C(=O)C3CCC2C3)cc1 (stereo not drawn),2.6,8.7,2.1,2.8,-0.2
